# Assay results taken from PubChem BioAssay (NCATS).
# Records with an inconclusive call do not appear. Where a call stands in place of a potency, no number is given. More than one record can exist for a structure, and the calls need not agree. Activity calls are given as the source filed them. Unless noted, the call rests on the fitted dose curve; in most records, active means well fitted curve in the direction sought with a large enough effect; inconclusive means small, poorly fitted or top-dose-only effect, or another doubt; inactive means no such curve, though single readings can be large; an effect the other way counts as inactive or inconclusive.
# Key:
# [1] = qHTS Assay for Identification of Small Molecule Antagonists for Thrombopoietin (TPO) Signaling Pathway (AID 918); conditions: TPO-dependent cell signaling reporter, antagonist mode; further: potency means the concentration at half of the fitted maximal effect; nearly all actives have a fitted effect of over 60% in size
# Procedure, shortened: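 Ba/F3 (murine, hTPO-R, GPIIb-luc reporter); overnight IL-3 withdrawal; cpd + TPO 26 pM final (EC50); 24 h 37 C/5% CO2; Steadylite luminescence after 10 min RT.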
# [2] = target: Muscarinic acetylcholine receptor M1 (Rattus norvegicus) (UniProt P08482); experiment: qHTS Assay for Antagonists of Acetylcholine Muscarinic M1 Receptor: Kinetic Measurement of Intracellular Calcium Response (AID 943); conditions: M1-expressing cells, kinetic intracellular calcium fluorescence; series mostly up to 35.3 µM; further: nearly all actives have a fitted effect of over 75% in size; further: potency means the concentration at half of the fitted maximal effect
# Sequence of Muscarinic acetylcholine receptor M1 (Rattus norvegicus) (P08482 whole entry, looked up): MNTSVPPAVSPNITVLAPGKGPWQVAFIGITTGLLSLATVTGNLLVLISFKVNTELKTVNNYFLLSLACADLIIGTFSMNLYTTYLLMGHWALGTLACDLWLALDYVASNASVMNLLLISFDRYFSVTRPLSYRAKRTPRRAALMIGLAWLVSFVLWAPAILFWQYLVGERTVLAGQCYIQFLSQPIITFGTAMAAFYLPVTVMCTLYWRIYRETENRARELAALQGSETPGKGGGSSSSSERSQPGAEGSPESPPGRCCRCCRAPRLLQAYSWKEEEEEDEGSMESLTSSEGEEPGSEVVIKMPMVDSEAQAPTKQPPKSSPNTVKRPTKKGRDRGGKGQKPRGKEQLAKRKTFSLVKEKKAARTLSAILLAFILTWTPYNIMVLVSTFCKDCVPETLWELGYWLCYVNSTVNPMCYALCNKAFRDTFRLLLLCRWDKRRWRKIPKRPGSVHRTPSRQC
# Procedure, shortened: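 Rat M1-CHO cells, 2000/well, overnight → Fluo-4 no-wash dye with probenecid, 1 h 37C → compound 10 min, room temp → basal read 6 s → carbachol EC80 (100 nM) → 4 min kinetic read; peak/basal.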
# [3] = target: Muscarinic acetylcholine receptor M1 (Rattus norvegicus) (UniProt P08482); experiment: qHTS Assay for Antagonists of Acetylcholine Muscarinic M1 Receptor: Measurement of IP-One Response (AID 944); conditions: CHO-M1 cells, IP-One HTRF, antagonist mode; series mostly up to 46.1 µM; further: nearly all actives have a fitted effect of over 75% in size; further: potency means the concentration at half of the fitted maximal effect
# Procedure, shortened: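 M1-CHO (rat), 2000 cells/well, overnight recovery; cpd 10 min; carbachol EC80 (200 nM), 30 min, HEPES buffer + 50 mM LiCl pH 7.4; IP-One HTRF, Ex 337, Em 620/665 nm.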
# [4] = target: Pyruvate kinase (Leishmania mexicana) (UniProt Q27686); experiment: qHTS Validation Assay for Inhibitors of Leishmania Mexicana Pyruvate Kinase (AID 945); conditions: purified L. mexicana pyruvate kinase, enzyme activity, E451W mutant enzyme; series mostly up to 57.5 µM
# Sequence of Pyruvate kinase (Leishmania mexicana) (Q27686 2-499 E452W): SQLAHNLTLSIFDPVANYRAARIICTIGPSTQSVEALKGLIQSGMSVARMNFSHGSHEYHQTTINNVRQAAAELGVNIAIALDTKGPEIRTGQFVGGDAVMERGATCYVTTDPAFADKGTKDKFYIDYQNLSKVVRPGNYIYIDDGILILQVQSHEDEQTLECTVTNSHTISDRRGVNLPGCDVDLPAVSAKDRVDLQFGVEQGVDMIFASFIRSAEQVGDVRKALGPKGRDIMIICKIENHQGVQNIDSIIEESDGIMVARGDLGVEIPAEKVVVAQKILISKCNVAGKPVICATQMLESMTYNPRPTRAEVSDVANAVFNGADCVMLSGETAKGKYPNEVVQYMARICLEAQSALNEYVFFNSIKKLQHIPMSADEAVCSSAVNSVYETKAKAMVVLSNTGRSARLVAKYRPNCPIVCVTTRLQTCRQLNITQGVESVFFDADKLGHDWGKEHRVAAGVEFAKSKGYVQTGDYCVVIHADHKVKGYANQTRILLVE
# Procedure, shortened: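 An endpoint luciferase assay: 0.2 nM LmPYK E451W turns over 0.5 mM PEP with 0.1 mM ADP for 1 h at room temperature, pH 7.2, before PKLight addition. Values are normalized to DMSO-only wells.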
# [5] = target: Alpha-galactosidase (Coffea arabica) (UniProt Q42656); experiment: Counterscreen for Glucocerebrosidase Inhibitors: qHTS Assay for Coffee Bean alpha-Galactosidase at pH 4.5 (AID 957); conditions: purified coffee bean alpha-galactosidase, fluorogenic substrate; series mostly up to 76.9 µM
# Sequence of Alpha-galactosidase (Coffea arabica) (Q42656 whole entry, looked up): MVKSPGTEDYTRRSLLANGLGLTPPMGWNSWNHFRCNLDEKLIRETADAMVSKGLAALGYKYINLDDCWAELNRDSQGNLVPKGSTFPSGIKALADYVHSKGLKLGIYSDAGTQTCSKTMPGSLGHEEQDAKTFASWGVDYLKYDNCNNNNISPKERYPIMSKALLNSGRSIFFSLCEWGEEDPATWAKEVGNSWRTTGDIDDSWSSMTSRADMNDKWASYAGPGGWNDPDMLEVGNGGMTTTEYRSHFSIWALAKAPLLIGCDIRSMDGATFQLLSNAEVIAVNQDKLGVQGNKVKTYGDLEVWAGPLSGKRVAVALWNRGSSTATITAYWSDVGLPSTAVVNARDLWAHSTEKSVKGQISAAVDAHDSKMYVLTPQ
# Procedure, shortened: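 Coffee bean alpha-galactosidase 2 nM, substrate 4-MU-alpha-Gal 80 uM, pH 4.5 citrate/Tween-20, 20 min RT. Cpd titration 0.7 nM–77 uM. Stop pH 10, fluorescence 365/440 nm; Hill-equation AC50.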
# [6] = target: alpha-glucosidase (Oryza sativa, rice) (UniProt Q653V4); experiment: Counterscreen for Glucocerebrosidase Inhibitors: qHTS Assay for Rice alpha-Glucosidase at pH 5.0 (AID 997); conditions: rice alpha-glucosidase enzyme activity; series mostly up to 76.9 µM
# Procedure, shortened: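 Rice alpha-glucosidase (4 nM final) with 400 uM 4-methylumbelliferyl-alpha-D-glucopyranoside in citrate buffer pH 5.0, 20 min at room temperature, stopped at pH 10; fluorescence 365/440 nm, compounds 0.7 nM–77 uM, AC50 from Hill fits.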
# [7] = target: Alpha-galactosidase (Coffea arabica) (UniProt Q42656); experiment: Counterscreen for Glucocerebrosidase Inhibitors: qHTS Assay for Coffee Bean alpha-Galactosidase at pH 5.9 (AID 998); conditions: coffee bean alpha-galactosidase enzyme assay; series mostly up to 76.9 µM
# Procedure, shortened: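 Compounds were titrated from 0.7 nM to 77 uM against green coffee bean alpha-galactosidase (2 nM) using 80 uM fluorogenic 4-methylumbelliferyl substrate. After 20 min at room temperature, reactions were stopped at pH 10 and read by fluorescence.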
# [8] = target: Ubiquitin carboxyl-terminal hydrolase 1 (Homo sapiens) (UniProt O94782); experiment: Inhibitors of USP1/UAF1: Pilot qHTS (AID 504865); conditions: purified USP1/UAF1, Ub-rhodamine cleavage fluorescence; series mostly up to 114 µM; further: nearly all actives have a fitted effect of over 35% in size; further: potency means the concentration at half of the fitted maximal effect
# Sequence of Ubiquitin carboxyl-terminal hydrolase 1 (Homo sapiens) (O94782 whole entry, looked up): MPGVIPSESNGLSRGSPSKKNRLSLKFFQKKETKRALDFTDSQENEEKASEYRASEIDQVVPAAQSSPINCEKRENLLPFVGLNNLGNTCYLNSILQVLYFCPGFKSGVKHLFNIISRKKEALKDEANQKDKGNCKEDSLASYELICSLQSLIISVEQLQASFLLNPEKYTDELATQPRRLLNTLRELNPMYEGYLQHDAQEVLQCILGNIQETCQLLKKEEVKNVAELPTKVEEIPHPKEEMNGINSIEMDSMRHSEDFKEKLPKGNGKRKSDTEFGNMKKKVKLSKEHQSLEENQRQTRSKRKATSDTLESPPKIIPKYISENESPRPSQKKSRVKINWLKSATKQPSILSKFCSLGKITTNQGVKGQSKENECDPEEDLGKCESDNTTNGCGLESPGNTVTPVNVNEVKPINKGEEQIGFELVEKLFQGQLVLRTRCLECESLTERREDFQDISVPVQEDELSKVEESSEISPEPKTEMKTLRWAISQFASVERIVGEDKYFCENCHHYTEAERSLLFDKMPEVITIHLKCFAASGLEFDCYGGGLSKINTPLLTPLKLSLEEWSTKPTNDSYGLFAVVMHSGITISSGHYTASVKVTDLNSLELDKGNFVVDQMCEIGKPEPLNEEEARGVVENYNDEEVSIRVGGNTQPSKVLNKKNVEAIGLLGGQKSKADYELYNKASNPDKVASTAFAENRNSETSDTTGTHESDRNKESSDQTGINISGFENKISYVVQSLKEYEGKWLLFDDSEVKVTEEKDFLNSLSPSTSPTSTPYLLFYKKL
# Procedure, shortened: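 Deubiquitinase activity followed as kinetic rhodamine fluorescence release from 150 nM Ub-Rho. 1 nM USP1/UAF1 with compound, after 15 min room-temperature preincubation, in HEPES pH 7.8 buffer containing TCEP, EDTA, BSA and Tween-20.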
# [9] = target: Pyruvate kinase PKM (Homo sapiens) (UniProt P14618); experiment: qHTS Assay for Activators of Human Muscle Pyruvate Kinase (AID 954; active means well fitted curve in the direction sought with a large enough effect, not every such curve was filed as active); conditions: purified human muscle pyruvate kinase, luciferase-coupled luminescence, 1 h; series mostly up to 57.5 µM
# Sequence of Pyruvate kinase PKM (Homo sapiens) (P14618 whole entry, looked up): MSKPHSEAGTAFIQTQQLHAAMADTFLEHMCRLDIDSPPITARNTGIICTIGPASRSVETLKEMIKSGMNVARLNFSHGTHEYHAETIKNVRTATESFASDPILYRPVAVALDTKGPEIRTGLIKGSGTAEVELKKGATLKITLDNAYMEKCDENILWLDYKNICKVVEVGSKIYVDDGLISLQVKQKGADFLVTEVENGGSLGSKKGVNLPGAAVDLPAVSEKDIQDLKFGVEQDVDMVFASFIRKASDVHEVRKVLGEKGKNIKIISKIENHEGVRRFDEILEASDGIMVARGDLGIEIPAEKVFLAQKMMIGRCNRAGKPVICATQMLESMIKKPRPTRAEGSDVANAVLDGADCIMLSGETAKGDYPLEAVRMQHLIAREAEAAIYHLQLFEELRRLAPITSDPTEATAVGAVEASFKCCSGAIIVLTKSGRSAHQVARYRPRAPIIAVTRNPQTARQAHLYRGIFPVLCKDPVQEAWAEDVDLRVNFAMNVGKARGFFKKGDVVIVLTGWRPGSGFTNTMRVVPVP
# Procedure, shortened: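 Purified human PKM2 (0.1 nM) with 0.5 mM PEP (Km) and 0.1 mM ADP in 50 mM imidazole pH 7.2, KCl, MgCl2, 1 h at room temperature; ATP formed read by coupled luciferase luminescence. Normalized to no-enzyme/110 uM thiadiazolimine inhibition; 0.3 nM enzyme column for activation.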
# [10] = qHTS Assay for Identification of Small Molecule Agonists for Hypoxia Response Element Signaling Pathway (AID 914; active means well fitted activation curve with a large enough effect in the signal ratio, with a control signal flat, not every such curve was filed as active; the % refers to the signal ratio; further: potency means the concentration at half of the fitted maximal effect); conditions: ME-180 (cervical carcinoma) HRE-bla reporter, beta-lactamase ratio, CoCl2, 17 h; activation: stronger effect = higher value
# Procedure, shortened: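 In Opti-MEM containing 0.5% dialyzed FBS and 10 mM HEPES, ME-180 HRE-bla cells received a compound titration and EC50 CoCl2. They were incubated 17 hours, then CCF4-loaded 2.5 hours at room temperature before ratio reading.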
# [11] = target: Estrogen receptor (Homo sapiens) (UniProt P03372); experiment: qHTS assay for small molecule agonists of estrogen receptor alpha signaling (AID 588514; calls by dose curve; further: nearly all actives have a fitted effect of over 70% in size); conditions: ER-alpha-UAS-bla HEK293, beta-lactamase ratio, 18 h; series mostly up to 76.8 µM
# Sequence of Estrogen receptor (Homo sapiens) (P03372 whole entry, looked up): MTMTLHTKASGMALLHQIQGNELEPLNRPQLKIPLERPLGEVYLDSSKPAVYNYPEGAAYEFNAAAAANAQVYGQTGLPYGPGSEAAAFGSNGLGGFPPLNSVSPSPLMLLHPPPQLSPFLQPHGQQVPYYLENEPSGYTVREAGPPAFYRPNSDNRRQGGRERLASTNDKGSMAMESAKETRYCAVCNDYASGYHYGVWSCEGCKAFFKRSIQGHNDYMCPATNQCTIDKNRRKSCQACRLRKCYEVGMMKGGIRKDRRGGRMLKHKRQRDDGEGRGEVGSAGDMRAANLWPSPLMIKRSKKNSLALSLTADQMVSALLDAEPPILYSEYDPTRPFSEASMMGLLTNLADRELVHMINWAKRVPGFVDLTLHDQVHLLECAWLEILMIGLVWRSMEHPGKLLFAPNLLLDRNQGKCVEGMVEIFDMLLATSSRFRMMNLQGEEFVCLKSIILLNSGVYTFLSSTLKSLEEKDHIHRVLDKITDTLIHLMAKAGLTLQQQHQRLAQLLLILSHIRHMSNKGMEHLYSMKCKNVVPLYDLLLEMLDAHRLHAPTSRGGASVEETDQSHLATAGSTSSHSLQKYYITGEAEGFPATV
# Procedure, shortened: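 Cells were plated at 5000/well, incubated 4 hrs at 37 C, dosed with compound titration series, incubated 18 hrs at 37 C, loaded with CCF4 dye for 2 hrs at RT, then fluorescence was read.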
# [12] = target: Bile acid receptor (Homo sapiens) (UniProt Q96RI1); experiment: qHTS assay for small molecule antagonists of farnesoid X receptor signaling (AID 588526; calls by dose curve); conditions: HEK293T FXR-UAS-bla, beta-lactamase ratio, antagonist mode; series mostly up to 76.7 µM
# Sequence of Bile acid receptor (Homo sapiens) (Q96RI1 whole entry, looked up): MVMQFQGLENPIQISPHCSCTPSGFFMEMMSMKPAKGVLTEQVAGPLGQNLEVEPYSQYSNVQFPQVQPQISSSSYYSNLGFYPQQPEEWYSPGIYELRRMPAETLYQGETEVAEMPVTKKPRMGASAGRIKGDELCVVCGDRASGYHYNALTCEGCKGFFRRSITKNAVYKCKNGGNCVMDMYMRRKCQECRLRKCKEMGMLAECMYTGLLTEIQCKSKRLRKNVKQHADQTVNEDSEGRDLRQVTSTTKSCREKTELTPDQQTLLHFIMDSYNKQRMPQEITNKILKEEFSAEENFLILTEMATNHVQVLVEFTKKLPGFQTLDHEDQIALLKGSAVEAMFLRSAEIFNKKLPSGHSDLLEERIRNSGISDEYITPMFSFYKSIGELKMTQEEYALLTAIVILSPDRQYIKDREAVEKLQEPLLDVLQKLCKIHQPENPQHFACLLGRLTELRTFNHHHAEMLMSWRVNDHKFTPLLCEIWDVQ
# Procedure, shortened: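 Beta-lactamase reporter antagonist mode: HEK293T FXR-UAS-bla cells, titrated compound, CDCA stimulation, 16 h 37 C, CCF4 dye 2 h RT. Data normalized to CDCA 50 uM and DMSO; Hill-fit IC50.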
# [13] = target: Bile acid receptor (Homo sapiens) (UniProt Q96RI1); experiment: qHTS assay for small molecule agonists of farnesoid X receptor signaling (AID 588527; calls by dose curve); conditions: HEK293T FXR-UAS-bla, beta-lactamase ratio, 16 h; activation: stronger effect = higher value
# Procedure, shortened: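 FXR-UAS-bla HEK293T cells (10% dialyzed FBS) preincubated 5-7 h at 37 C, then compounds at up to 92 uM for 16 h at 37 C. CCF4 beta-lactamase read-out after 2 h RT. Normalized to chenodeoxycholic acid (100 uM) and DMSO; Hill fit gave EC50 and efficacy.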
# [14] = target: Glucocorticoid receptor (Homo sapiens) (UniProt P04150); experiment: qHTS assay for small molecule antagonists of glucocorticoid receptor signaling (AID 588533; active means well fitted inhibition curve with a large enough effect in the signal ratio, with a control signal flat, not every such curve was filed as active; the % refers to the signal ratio;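 further: cells stimulated with 2 nM dexamethasone as agonist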; further: potency means the concentration at half of the fitted maximal effect); conditions: HeLa MMTV-bla, GRE beta-lactamase ratio, antagonist mode, 18 h; series mostly up to 76.8 µM
# Sequence of Glucocorticoid receptor (Homo sapiens) (P04150 whole entry, looked up): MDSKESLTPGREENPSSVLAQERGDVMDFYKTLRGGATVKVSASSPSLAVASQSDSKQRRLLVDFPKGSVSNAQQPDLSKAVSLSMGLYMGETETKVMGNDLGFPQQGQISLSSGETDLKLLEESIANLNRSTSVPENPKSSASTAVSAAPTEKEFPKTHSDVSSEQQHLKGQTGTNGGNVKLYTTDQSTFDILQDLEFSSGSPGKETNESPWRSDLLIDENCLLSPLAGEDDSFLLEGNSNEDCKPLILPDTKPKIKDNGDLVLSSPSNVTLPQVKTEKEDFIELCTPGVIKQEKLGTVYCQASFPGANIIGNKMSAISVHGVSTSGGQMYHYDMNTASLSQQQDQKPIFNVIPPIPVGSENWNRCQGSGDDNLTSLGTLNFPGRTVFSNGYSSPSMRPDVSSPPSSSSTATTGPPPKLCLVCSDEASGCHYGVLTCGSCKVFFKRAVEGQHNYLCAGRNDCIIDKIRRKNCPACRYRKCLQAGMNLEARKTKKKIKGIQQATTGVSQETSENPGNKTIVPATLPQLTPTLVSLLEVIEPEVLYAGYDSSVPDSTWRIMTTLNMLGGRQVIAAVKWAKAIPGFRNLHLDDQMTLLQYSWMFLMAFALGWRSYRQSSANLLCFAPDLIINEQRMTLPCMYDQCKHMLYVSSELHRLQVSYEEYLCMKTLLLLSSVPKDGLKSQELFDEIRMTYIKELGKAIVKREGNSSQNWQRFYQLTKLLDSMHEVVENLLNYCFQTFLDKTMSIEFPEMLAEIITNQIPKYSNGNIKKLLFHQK
# Procedure, shortened: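 Antagonist-mode qHTS: compound titrations added to GRE-bla HeLa cells, then dexamethasone 2 nM final; 18 h, 37 C. CCF4 FRET fluorescence normalized to dexamethasone and DMSO; IC50 from Hill fit.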
# [15] = qHTS assay for small molecule antagonists of peroxisome proliferator-activated receptor delta signaling (AID 588535; active means well fitted inhibition curve with a large enough effect in the signal ratio, with a control signal flat, not every such curve was filed as active; the % refers to the signal ratio;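 on max response: cells co-treated with a PPAR-delta agonist as stimulator during compound exposure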); conditions: HEK293T PPARd-UAS-bla, beta-lactamase FRET ratio, 18 h; 460 nm channel
# Procedure, shortened: (§1)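 HEK293T PPAR-delta-UAS-bla cells, 4000/well, 2% charcoal/dextran FBS; 5 h 37 C; cpd titration; 18 h 37 C; CCF4 2 h RT; FI 460/530 nm; Hill fit → IC50, efficacy.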
# [16] = target: Peroxisome proliferator-activated receptor delta (Homo sapiens) (UniProt Q03181); experiment: as above; conditions: HEK293T PPARd-UAS-bla, beta-lactamase FRET ratio, 18 h; series mostly up to 76.7 µM
# Procedure, shortened: as §1
# [17] = target: Peroxisome proliferator-activated receptor gamma (Homo sapiens) (UniProt P37231); experiment: qHTS assay for small molecule antagonists of peroxisome proliferator-activated receptor gamma signaling (AID 588537; active means well fitted inhibition curve with a large enough effect in the signal ratio, with a control signal flat, not every such curve was filed as active; the % refers to the signal ratio;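 further: reporter cells co-stimulated with 50 nM rosiglitazone agonist during compound treatment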); conditions: HEK293 PPARg-UAS-bla, beta-lactamase ratio, antagonist mode; series mostly up to 76.8 µM
# Sequence of Peroxisome proliferator-activated receptor gamma (Homo sapiens) (P37231 whole entry, looked up): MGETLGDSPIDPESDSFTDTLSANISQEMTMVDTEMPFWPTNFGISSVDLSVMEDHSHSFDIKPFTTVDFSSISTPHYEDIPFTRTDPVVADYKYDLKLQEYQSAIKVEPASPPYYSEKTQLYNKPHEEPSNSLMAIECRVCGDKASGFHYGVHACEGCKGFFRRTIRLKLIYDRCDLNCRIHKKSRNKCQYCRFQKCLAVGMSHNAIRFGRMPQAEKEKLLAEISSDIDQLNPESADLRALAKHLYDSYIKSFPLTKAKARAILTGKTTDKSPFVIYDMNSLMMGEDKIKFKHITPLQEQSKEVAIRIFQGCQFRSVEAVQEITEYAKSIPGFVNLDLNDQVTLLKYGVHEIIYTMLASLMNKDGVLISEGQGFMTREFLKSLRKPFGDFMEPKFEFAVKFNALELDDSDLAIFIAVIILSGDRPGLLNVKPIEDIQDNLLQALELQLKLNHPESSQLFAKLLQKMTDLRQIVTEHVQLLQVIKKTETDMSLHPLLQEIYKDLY
# Procedure, shortened: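 Antagonist mode, beta-lactamase reporter in HEK293; charcoal/dextran FBS 1%; 3000 cells/well, 37 C 6-6.5 h; cpd titration + rosiglitazone 50 nM final, 16 h 37 C; CCF4, 2 h RT; 460/530 nm; Hill fit → IC50, efficacy.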
smiles,measurement,setting,value
N[C@@H](Cc1cc(O)c(O)cc1O)C(=O)O,Potency,[1],12.6 µM (active)
same,Potency,[2],inactive
same,Potency,[3],inactive
same,Potency,[4],inactive
same,outcome,[5],inactive
same,outcome,[6],inactive
same,outcome,[7],inactive
CCCCCC[C@H]1C(=O)O[C@H](C)[C@H](NC(=O)c2cccc(NC=O)c2O)C(=O)O[C@@H](C)[C@H]1OC(=O)CC(C)C,Potency,[8],28.2 µM (active)
CN1[C@@H]2CC[C@H]1CC(O[C@@H](c1ccccc1)c1ccccc1N)C2 (some centres not stated),Potency,[2],0.0141 µM (active)
same,Potency,[3],0.0071 µM (active)
same,Potency,[4],inactive
same,outcome,[9],inactive
same,outcome,[5],inactive
same,outcome,[6],inactive
same,outcome,[7],inactive
NC(=O)c1ccc(OC[C@H](O)CN2CC=C(c3ccc(F)cc3)CC2)cc1,activation,[10],-0.382% (inactive)
same,Potency,[2],6.31 µM (active)
same,Potency,[4],inactive
same,outcome,[9],inactive
same,outcome,[5],inactive
same,outcome,[6],inactive
same,outcome,[7],inactive
C[C@]1(C(=O)O)[C@@H]2CC[C@@H](O2)[C@@]1(C)C(=O)O,Potency,[1],5.01 µM (active)
same,Potency,[2],inactive
same,Potency,[3],inactive
same,Potency,[4],inactive
same,outcome,[9],inactive
same,outcome,[5],inactive
same,outcome,[6],inactive
same,outcome,[7],inactive
c1cc2cc(c1)C[n+]1ccc(c3ccccc31)NCc1ccc(cc1)CNc1cc[n+](c3ccccc13)C2,Potency,[8],inactive
C[C@]12Cc3cn4c(nc3C=C1CC[C@H]1[C@@H]2CC[C@@]2(C)[C@H]1CC[C@@]2(O)C#N)nc1ccccc14,Potency,[1],10 µM (active)
same,Potency,[2],inactive
same,Potency,[4],inactive
same,outcome,[5],inactive
same,outcome,[6],inactive
same,outcome,[7],inactive
Ic1ccccc1CN[C@@H]1C2CCN(CC2)[C@H]1C(c1ccccc1)c1ccccc1,Potency,[1],12.6 µM (active)
same,Potency,[3],inactive
same,Potency,[4],inactive
same,outcome,[9],inactive
same,outcome,[5],inactive
same,outcome,[6],inactive
same,outcome,[7],inactive
C=C(C)[C@H]1Cc2c(ccc3c2O[C@H]2COc4cc(OC)c(OC)cc4[C@@H]2C3=O)O1,outcome,[9],inactive
same,outcome,[6],inactive
same,outcome,[7],inactive
COc1ccc(OC)c([C@@H](O)[C@H](C)NC(C)(C)C)c1,activation,[10],0.127% (inactive)
CCCN1CCC[C@H](c2cccc(C#N)c2)C1,Potency,[3],11.2 µM (active)
same,Potency,[4],inactive
same,outcome,[9],inactive
same,outcome,[5],inactive
same,outcome,[6],inactive
same,outcome,[7],inactive
C[C@@H](Cc1cccc(C(F)(F)F)c1)NCCCc1ccccc1,Potency,[8],inactive
Nc1c(C(=O)NCc2ccco2)c2nc3ccccc3nc2n1CCN1CCCCC1,Potency,[10],7.94 µM (active)
C(=NC1CCCCC1)=NC1CCCCC1,Potency,[11],inactive
same,Potency,[12],inactive
same,activation,[13],1.63% (inactive)
O=C(CCl)c1ccccc1,Potency,[14],39.8 µM (active) and inactive
same,max response,[15],18.1%
same,Potency,[16],inactive
same,Potency,[17],inactive
COP(=O)(OC)O/C(=C\Cl)c1cc(Cl)c(Cl)cc1Cl,Potency,[11],inactive
same,activation,[13],-2.88% (inactive)
Nc1ccccc1C(=O)OCCc1ccccc1,Potency,[17],inactive
CN(CCc1ccc(Cl)c(Cl)c1)[C@H]1CCCC[C@H]1N1CCCC1,Potency,[8],inactive
